Screening data deposited in PubChem BioAssay by National Center for Advancing Translational Sciences (NCATS).
A selection: hits, their analogues and other compounds. The true share with any hit is near 10%.
ALDH1A1 block – blocks purified human ALDH1A1 activity | Purified ALDH1A1, NADH fluorescence, propionaldehyde substrate | P00352 | 220,000 compounds, 7.3% hits | Potency, µM (titrated, usually from 75.3 µM), inactives show at the highest dose activity, negative = inhibition, most hits filed as inhibitors;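 note: potency is the fitted concentration of half-maximal effect; plate controls were no enzyme wells and a reference inhibitor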
HPGD block – blocks human HPGD enzyme activity; purified HPGD, NADH fluorescence kinetic, PGE2 substrate; 150,000 compounds, 4.3% hits; AID 894; Potency, µM, for inactives: top-dose activity change, negative = inhibition, most hits filed as inhibitors; note: potency is the fitted concentration of half-maximal effect
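20 nM HPGD preincubated 15 min at room temperature with compound in 50 mM Tris-HCl pH 8, 0.01% Tween 20. Started with 1 mM NAD+ and 30 uM prostaglandin E2; NADH fluorescence (360/450 nm) read 5 times over 30-s intervals, last minus first.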
PNC inhibitor – blocks assembly of the perinucleolar compartment | PC3M PTB-GFP, PNC prevalence imaging, 16 h; hits give low values | activity change (PNC), negative = inhibition, % at 10 µM | 140,000 compounds, 3.1% hits | AID 2417;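 active = readout at or below -70, meaning at least 70% loss of cells showing the perinucleolar compartment, a nuclear body marking cancer cells; inconclusive = readout between -30 and a set limit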;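 note: plate controls were DMSO wells for no effect and camptothecin positive control wells for full effect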
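Read-out is percentage of cells bearing a perinucleolar compartment, from automated 20x imaging of fixed, Hoechst-stained PC3M PTB-GFP cells. Cells were seeded 4 h, then exposed 16 h to compound (23 nl of library stock) in duplicate plates.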
LMNA splice mod – modulators of lamin A splicing; HeLa LMNA splicing GFP/RFP minigene ratio, 48 h; Potency, µM (series often up to 46.1 µM), for inactives: at the highest dose ratio change, negative = inhibition, actives largely listed as inhibitors; 200,000 compounds, 0.01% hits; active = well fitted inhibition curve with a large enough effect in the signal ratio, with a control signal flat, not every such curve was filed as active; inconclusive = small, poorly fitted or top-dose-only effect, or effect the other way, or a change in a side signal; the % refers to the signal ratio; note: potency is the fitted concentration of half-maximal effect
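S3 HeLa cells stably expressing lamin A-EGFP splicing minigene plus DsRed2, 600 cells/well, 48 h compound exposure at 37C. Laser-scanning cytometry; analysed as GFP (500-530 nm)/RFP (575-640 nm) total intensity ratio; 0.5% DMSO vehicle.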
12-hLO inh – inhibitors of human 12-lipoxygenase (ALOX12); P18054; purified 12-hLO, xylenol orange hydroperoxide absorbance; Potency, µM (doses to about 57.1 µM), without a hit: at the top dose activity change, negative = inhibition, actives largely listed as inhibitors; 150,000 compounds, 0.12% hits; AID 1452; active = well fitted inhibition curve with a large enough effect; inconclusive = small, poorly fitted or top-dose-only effect; note: potency is the fitted concentration of half-maximal effect; nearly all actives have a fitted effect of over 55% in size
Target sequence (P18054 whole entry, looked up): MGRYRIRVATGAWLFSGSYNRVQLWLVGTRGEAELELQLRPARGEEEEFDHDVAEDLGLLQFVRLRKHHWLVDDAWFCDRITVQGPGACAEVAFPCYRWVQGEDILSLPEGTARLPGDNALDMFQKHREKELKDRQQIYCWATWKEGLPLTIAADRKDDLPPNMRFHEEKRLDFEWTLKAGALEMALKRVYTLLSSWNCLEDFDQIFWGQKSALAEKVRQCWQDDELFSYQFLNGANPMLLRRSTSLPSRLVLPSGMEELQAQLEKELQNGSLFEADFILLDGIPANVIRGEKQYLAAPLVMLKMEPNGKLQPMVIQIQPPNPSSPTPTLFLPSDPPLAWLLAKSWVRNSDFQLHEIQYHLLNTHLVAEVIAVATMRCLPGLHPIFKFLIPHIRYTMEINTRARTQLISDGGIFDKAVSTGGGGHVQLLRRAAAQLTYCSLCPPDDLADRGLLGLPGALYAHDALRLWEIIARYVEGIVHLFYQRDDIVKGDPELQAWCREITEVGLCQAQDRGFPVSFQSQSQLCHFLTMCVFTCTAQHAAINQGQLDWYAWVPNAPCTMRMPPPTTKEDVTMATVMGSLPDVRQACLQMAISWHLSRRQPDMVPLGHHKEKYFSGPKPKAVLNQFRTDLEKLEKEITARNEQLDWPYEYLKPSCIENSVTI
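Purified human 12hLO (150 nM), preincubated 15 min with compound, then 40 uM arachidonic acid for 30 min, room temperature, Hepes pH 7.0 with 0.01% Triton X-100. Hydroperoxide detected by ferrous iron/xylenol orange; 573/405 nm absorbance ratio gives reaction progress.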
The depositor's hits bear a star; ? = inconclusive; . = not tested or not shown; [ ] = dose if it differs, or a comment. Unless noted, calls come from the whole dose curve; as a rule, active = well fitted inhibition curve with a large enough effect (not every such curve was filed as active); inconclusive = small, poorly fitted or top-dose-only effect, or another doubt; inactive = no such curve, though single readings can be large or run the other way. Unless noted, % is set by controls: 0 for no effect and ±100 for the full control effect.

SMILES	ALDH1A1 block	HPGD block	PNC inhibitor	LMNA splice mod	12-hLO inh
CC1CCCN(C(=O)c2ccc3c(c2NCCO)C(=O)c2ccccc2C3=O)C1 (stereo not drawn)	?	?	-2	2%	0%
COC(=O)c1ccc(CNC(=O)COC(=O)C23CC4CC(CC(C4)C2)C3)cc1	?	-9%	?	?	-1%
CCC(N)(C(=O)O)c1ccc(C(=O)O)cc1 (stereo not drawn)	2%	.	.	.	.
CCOC(=O)CC1C(=O)NCCN1S(=O)(=O)c1cc(Cl)c(Cl)cc1Cl (stereo not drawn)	-3%	2%	-98*	-6%	2%
CC(C)(C)SCCNC(=O)/C=C/c1cccc([N+](=O)[O-])c1	14µM*	-7%	29	-7%	-5%
O=c1c(CCc2ccccc2)nc2cncnc2n1-c1ccccc1	?	-28%	.	.	15%
O=C(N/N=C/c1ccc(OCC(=O)N2CCCCC2)cc1)c1ccccc1	18µM*	14µM*	-4	1%	0%
COc1cccc(-c2cn3c(n2)sc2cc(C(=O)NC4CCCCCC4)ccc23)c1	.	.	.	7%[46 µM]	.
CCOC(=O)C1CCCN(C(=O)c2cccs2)C1 (stereo not drawn)	-2%	-4%	22	20%	1%
Cc1cccc(C(=O)NC(=S)NNC(=O)COc2c(C)cccc2C)c1	?	-4%	-3	?	-9%
COc1ccc(S(=O)(=O)/N=C2/NC(=O)/C(=C\c3cc(OC)c(OC)cc3[N+](=O)[O-])S2)cc1	?	5µM*	-19	11%	-17%
Cc1cc(C)cc(C(=O)N2CCCCCC2)c1	7%	16µM*	0	-8%	5%
N#Cc1ccccc1Cn1c(=O)n(-c2ccc(CC(=O)NCc3ccco3)cc2)c(=O)c2sccc21	2%	-8%	-5	4%	1%
Cc1cc(C(=O)NCc2ccco2)cs1	?	16µM*	?	-2%	5%
C=CCOc1ccccc1/C=c1\sc2nc(=O)c(C)nn2c1=O	22µM*	-27%	22	-3%	-13%
CC(=O)N(C[C@@H](C)C(=O)O)c1c(I)cc(I)c(N)c1I	-3%[20.9 µM]	-1%	.	?	-2%[25.6 µM]
N#C/C(=C/c1ccc(-c2ccc(Br)cc2)o1)C(=O)NC1CCCCC1	1.1µM*	-15%	41	?	-2%
Cc1cc(-c2nn(-c3ccccc3F)cc2CNCCc2cnc[nH]2)c(C)s1	14µM*	.	.	?	.
Cc1nnsc1C(=O)Oc1ccccc1Cl	.	.	.	12%[46 µM]	.
COc1ccc(N2CCN(S(=O)(=O)CCNC(=O)c3ccc(C(F)(F)F)cc3)CC2)cc1	.	.	.	-3%[46 µM]	.
CC(=O)Nc1ccc(NC(=O)C(C)Oc2ccc(Cl)cc2Cl)cc1 (stereo not drawn)	5%	.	.	-9%[46 µM]	.
NS(=O)(=O)c1ccc(NC(=S)NCc2cccs2)cc1	?	.	.	9%[46 µM]	.
CC(=O)N1CCc2cc(C(=O)CN3CCN(c4cccc(Cl)c4)CC3)ccc21	6.3µM*	-11%	6	0%	1%
O=C(O)/C=C\C(=O)Nc1ccc(N2CCN(c3ccc(Cl)c(Cl)c3)CC2)cc1	6.3µM*	.	.	32%[46 µM]	.
Clc1ccc(C2=NNC(=NCC3CCCO3)SC2)cc1 (stereo not drawn)	8.9µM*	?	-24	-8%	-21%
SMILES	ALDH1A1 block	HPGD block	PNC inhibitor	LMNA splice mod	12-hLO inh
Cc1cccc2cc(C(c3nnnn3C3CCCC3)N3CCOCC3)c(=O)[nH]c12 (stereo not drawn)	?	-14%	-12	16%	-2%
CSc1ccc(/C=C2/C(C)=C(CC(=O)O)c3cc(F)ccc32)cc1	-4%	-17%	.	.	-2%[0.00818 µM]
N#Cc1c(NC(=O)c2cc([N+](=O)[O-])ccc2N2CCOCC2)sc2c1CCCC2	-7%	28µM*	48	16%	-3%
CCOC(=O)c1c(N)sc(C(=O)N2CCCC2)c1C	-8%	?	?	2%	-2%
CC(C)OC(=O)CC12CN3CN(C1)CC(CC(=O)OC(C)C)(C3)C2=O	2.5µM*	-1%	?	?	-3%
CC(=O)n1c(Cl)c(NC(=O)CCl)c2ccccc21	22µM*	-7%	6	?	5%
CCCCN(CC)C(=O)c1cccc(Cl)c1	?	?	-7	1%	0%
